# Screening results deposited in PubChem BioAssay by Sanford-Burnham Center for Chemical Genomics.
# Hits are enriched below; roughly 4.1% of the tested compounds scored in any of these assays.
# NLRP3 yeast inh: NALP3 inflammasome inhibitors in reconstituted yeast, primary screen, luminescence, uHTS | Yeast reconstituted NLRP3/ASC/caspase-1, beta-gal luminescence, 24 h | AID 2825, 2010 | 330,000 compounds, 0.39% hits | inhibition, % at 10 µM;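 active means inhibition of 50% or more; inactive means inhibition below 50%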;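 further: plate controls were induced DMSO wells for no effect and uninduced yeast grown without galactose for full effect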
# tim23-1 inh: growth inhibitors of tim23-1 mutant yeast, primary screen, luminescence, uHTS; S. cerevisiae tim23-1 growth, BacTiter-Glo luminescence, 24 h; inhibition, % at 20 µM; 330,000 compounds, 1.3% hits; AID 463212, 2010;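 active means growth inhibition of the mutant yeast at or above 50%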;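 further: temperature-sensitive mutant grown at 25 °C; plate controls were DMSO-treated mutant yeast for no effect and medium wells lacking yeast for full effect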
# NALP1 yeast inh: NALP1 inflammasome inhibitors in reconstituted yeast, colorimetric, S. cerevisiae, triplicate retest. S. cerevisiae NALP1/ASC/caspase-1 growth, X-gal OD620, 72 h. inhibition, % at 10 µM. 280,000 compounds, 0.61% hits. AID 2071, 2009; in the data active means inhibition mostly above about 24%, no sharp cut-off; inactive means mostly below about 32%
# TIM10 inh: growth inhibitors of isogenic TIM10 control yeast, primary screen, counter-screen for tim10-1 yeast inhibitor project, luminescence, uHTS. S. cerevisiae TIM10 strain growth, BacTiter-Glo luminescence, 24 h. inhibition, % at 10 µM. 330,000 compounds, 1.4% hits;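 active means inhibition of 40% or more at the single tested concentration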;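 further: wild-type TIM10 isogenic control strain grown at permissive 25 °C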
# tim10-1 inh: growth inhibitors of tim10-1 mutant yeast, primary screen, luminescence, uHTS | S. cerevisiae tim10-1 ts strain growth, BacTiter-Glo, 24 h | 330,000 compounds, 2.2% hits | AID 463190, 2010 | inhibition, % at 20 µM;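 active means inhibition of at least 40%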;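 further: mutant grown at 25 °C; 0% = DMSO wells with yeast and 100% = wells holding no yeast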
# tim10-1 confirm: growth inhibitors of tim10-1 mutant yeast, confirmation, single concentration, luminescence, S. cerevisiae | 7,400 compounds, 56% hits | AID 463213, 2010 | S. cerevisiae tim10-1 ts strain growth, BacTiter-Glo, 24 h | inhibition, % at 20 µM | shares compounds with tim10-1 inh;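 active means inhibition of yeast growth at or above a set limit in either of two repeat tests at 20 µM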;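 further: tim10-1 mutant grown at permissive 25 °C to find synthetic lethal compounds; 0% = DMSO yeast wells and 100% = medium wells without yeast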
# An asterisk follows results filed as active; / = no result shown.
SMILES,NLRP3 yeast inh,tim23-1 inh,NALP1 yeast inh,TIM10 inh,tim10-1 inh,tim10-1 confirm
O=C(c1cn(-c2ccccc2)nc1-c1ccc(Cl)s1)N1CCOCC1,9,25,40,21,44*,25
O=C(/C=C/c1cccs1)c1ccc(Br)cc1,18,13,-6,17,6,/
Cc1cc(Cl)ccc1OCCCC(=O)NNC(=O)c1ccccc1O,30,-3,/,-7,11,/
Cc1ccccc1C(=O)NCC(=O)OC(C)C(=O)NC(C)CCc1ccccc1 (stereo not given),7,11,/,7,13,/
CS(=O)(=O)c1sc2nc(-c3cccs3)cc(-c3ccccc3)c2c1N,1,7,1,34,18,/
COCC(C)n1c(C)cc(C(=O)COC(=O)C2=NN(c3ccccc3)C(=O)CC2)c1C (stereo not given),5,23,1,19,27,/
CCOc1ccc2nc(NCCCNS(=O)(=O)c3ccc(F)cc3)c(C#N)cc2c1,2,26,/,6,42*,28
Cc1ccccc1-c1nc(CS(=O)(=O)CC(=O)NC2CCCCC2C)c(C)o1 (stereo not given),20,15,4,14,41*,-2
COc1ccc(/C(C)=N/NC(=O)c2nnn(-c3nonc3N)c2CN(C)c2ccccc2)cc1,15,8,28,2,26,/
CN(C)CCN(C(=O)c1cccc2ccccc12)c1nc2cc3c(cc2s1)OCO3,28,28,23,26,45*,-1
COc1cc(NC(=O)c2ccccc2F)c(OC)cc1NC(=O)CN1CCOCC1,-4,30,9,14,43*,25
Cc1ccc(-c2[nH]ncc2C(=O)c2ccc(Br)cc2)c(O)c1,14,43,16,7,42*,23
O=C(CN1CCC(C(=O)c2ccc3c(c2)OCCO3)CC1)Nc1ccccc1F,5,26,22,-5,26,/
C=CCN1C(=S)CC(c2ccccc2)=Nc2ccccc21,37,36,3,-14,-2,/
O=C(c1ccccc1)c1ccccc1C(=O)N1CCN(C(=O)c2ccccc2)CC1,8,-4,-16,0,7,/
C#CCN(C(=O)CC1C(=O)NCCN1C/C=C/c1ccccc1)C1CCCCC1 (stereo not given),8,5,6,17,14,/
N/C(Cc1ccc([N+](=O)[O-])cc1)=N\OC(=O)c1ccco1,11,26,-7,27,21,/
Cc1nc(Oc2ccccc2)c2oc3ccccc3c2n1,0,6,-1,13,42*,24
N#C/C(C(=O)N1CCCCC1)=C1/N=C(NC(=O)c2ccc(F)cc2)c2ccccc21,13,29,0,15,44*,-3
CCCn1c(CN2CCN(C(=O)OCC)CC2)nc2cc(NC(=O)C(C)C)ccc21,-7,17,3,6,14,/
CCC(C)[C@H](NC(=O)NCc1ccc(F)cc1)C(=O)O (stereo not given in full),-7,-7,10,-7,10,/
O=C(c1ccc(CSc2ccccc2)cc1)N1CCN(c2ccccc2)CC1,21,32,10,7,45*,40*
COc1ccc(Cn2c(SCc3cc(C)ccc3C)nc3cc(OC)c(OC)cc3c2=N)cc1,29,3,-1,-39,59*,34*
Cn1c(=O)c2c(nc(CN3CCN(c4ccccc4)CC3)n2CCCc2ccccc2)n(C)c1=O,11,27,/,17,43*,8
COc1ccc(C2CC(=O)c3cnc(Nc4cc(C)cc(C)c4)nc3C2)cc1 (stereo not given),13,30,9,36,46*,27
SMILES,NLRP3 yeast inh,tim23-1 inh,NALP1 yeast inh,TIM10 inh,tim10-1 inh,tim10-1 confirm
COc1ccc(C(=O)Nc2ccc(NC(=O)c3cnccn3)cn2)cc1,28,6,-12,-8,-7,/
CC/C(=N\Nc1ccccc1[N+](=O)[O-])c1ccc(O)cc1,41,38,-1,40,57*,39*
Fc1ccc(-c2nn3c(C4COc5ccccc5O4)nnc3s2)cc1 (stereo not given),2,25,7,34,47*,43*
Cc1cccnc1NC(=O)c1ccc([N+](=O)[O-])o1,-4,27,35,9,17,/
COc1ccc(/C=C2/N=C(c3cccs3)OC2=O)cc1OC(C)C,18,39,3,33,42*,30*
Cc1c(Cl)cnc(NC(=O)COC(=O)c2cc3c(s2)CCC(C)C3)c1Cl (stereo not given),-6,7,25,18,15,/
FC(F)(F)c1nnc(-c2ccccc2)nc1Oc1ccc(Cl)cc1Cl,9,44,-5,12,51*,47*
N#C/C(=C\c1ccc(OCC(N)=O)cc1)C(=O)NC1CC1,17,-4,-11,-1,-14,/
O=C(OCCN1CCOCC1)c1ccc(O)cc1,21,-5,17,-7,-3,/
CCOc1ccc(CSC2=NCCN2)cc1[N+](=O)[O-],26,3,36,8,6,/
CN(Cc1ccc(C(C)(C)C)cc1)C(=O)C1CSC2(C)CCC(=O)N12 (stereo not given),16,33,/,22,36,/
CCN(CC)c1ccc2c(C)cc(=O)oc2c1,24,31,/,-11,4,/
O=C(c1ccc2nc(N3CCCCC3)sc2c1)N1CCN(c2ccccn2)CC1,27,49,/,37,51*,35*
O=C(NCC1CCCO1)C(c1ccco1)N(Cc1ccc(F)cc1)C(=O)CN1C(=O)c2ccccc2S1(=O)=O (stereo not given),6,4,10,17,14,/
CC1CCN(C(=O)c2ccc3c(c2NCCO)C(=O)c2ccccc2C3=O)CC1,10,40,4,22,42*,28
CC(=O)c1ccc2c(c1)c(C#N)c1ccccc1[n+]2[O-],35,48,5,18,68*,51*
Cc1ccc(NC(=O)CN(C)C(=O)C(Sc2ccccc2)c2ccccc2)cc1 (stereo not given),5,41,/,13,18,/
O=C(CN1C(=O)NC2(CCCCC2)C1=O)NCCCSc1ccccc1,7,-6,/,-3,-8,/
Cc1ccc(NC(=O)c2ccc(NS(=O)(=O)c3cccc4cccnc34)cc2)cc1,3,1,15,7,-7,/
Cc1[nH]c2c(ccc3ccccc32)c1C1C(CCN)C1(C)C (stereo not given),16,49,19,29,45*,33*
CSc1ccc(S(=O)(=O)NCc2ccc(C)cc2)cc1,10,45,48,35,44*,37*
O=C(Nc1cccnc1Cl)c1cc2c(s1)-c1ccccc1OC2,30,15,23,-12,13,/
Cc1cccc(NCCC(=O)c2ccc([N+](=O)[O-])cc2)c1C,16,22,20,23,40*,38*
CCC(=O)N1CCN(c2ccc(Cl)cc2NC(=O)c2ccc([N+](=O)[O-])o2)CC1,23,31,5,27,40*,27
Cc1ccc(-n2c(Cc3ccccc3)n[nH]c2=S)cc1,14,5,1,8,40*,20
COc1ccc(-c2nnc(COc3ccc4ccccc4c3)o2)cc1OC,22,-3,22,6,43*,12
